High-throughput results deposited in PubChem by National Center for Advancing Translational Sciences (NCATS).
Compounds with a hit are over-represented: about 12% of the library has one in this group of screens.
HP1b binding inh – blocks HP1-beta chromodomain binding to methylated histone tails. P83916. AlphaScreen HP1-beta / biotin-H3K9me3 peptide binding. Potency, µM (doses to about 114 µM), actives largely listed as inhibitors. 0.56% of 390,000 active; note: nearly all actives have a fitted effect of over 70% in size
Target sequence (P83916 whole entry, looked up): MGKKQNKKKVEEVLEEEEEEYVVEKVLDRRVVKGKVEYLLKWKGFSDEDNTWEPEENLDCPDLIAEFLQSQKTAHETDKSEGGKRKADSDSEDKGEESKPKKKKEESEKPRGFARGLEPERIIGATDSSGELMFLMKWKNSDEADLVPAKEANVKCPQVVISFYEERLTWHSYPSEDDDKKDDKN
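AlphaScreen: HP1-beta (50 nM) preformed 30 min with biotin-H3(1-18)K9me3 peptide (50 nM) in PBS pH 7.4, 0.01% Tween-20. Compound added for 30 min at RT, then streptavidin donor/nickel chelate acceptor beads (10 ug/mL) for 30 min.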
Sfp inh – inhibitors of Bacillus subtilis Sfp phosphopantetheinyl transferase | Q9F4F7 | Biochemical Sfp PPTase activity, qHTS | Potency, µM, most hits filed as inhibitors | 3.5% of 310,000 active;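 note: the enzyme is Sfp with the accession as filed and its product quenches rhodamine fluorescence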
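Fluorescence-quenching assay with 15 nM Sfp, 5 uM rhodamine-CoA and 12.5 uM BHQ-2-labelled ybbR peptide in pH 7.6 Hepes/MgCl2 buffer. Enzyme was pre-incubated with compound for 15 min at room temperature. Rate was taken from the 30-min fluorescence change (525/598 nm).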
JMJD2A Tudor inh – inhibitors of human JMJD2A Tudor domain. O75164. AlphaScreen JMJD2A-Tudor / H3K4me3 peptide binding. Potency, µM (top dose mostly 114 µM), hits mostly inhibitors. 4.4% of 390,000 active. AID 504339; note: nearly all actives have a fitted effect of over 50% in size
L3MBTL1 inh – inhibitors of human L3MBTL1. Q9Y468. AlphaScreen L3MBTL1–H3K9me1 peptide binding. Potency, µM (series often up to 57.1 µM), actives largely listed as inhibitors. 0.66% of 230,000 active; note: nearly all actives have a fitted effect of over 60% in size
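First, the protein-peptide complex forms for 30 min at room temperature (L3MBTL1 50 nM, biotinylated H3K9me1 peptide 75 nM). Next, compounds are pin-transferred and incubated 30 min. Finally, AlphaScreen beads are added and read after 30 min.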
BAZ2B inh – blocks human BAZ2B. AlphaScreen BAZ2B-H3K14Ac peptide displacement. 4.4% of 360,000 active. Q9UIF8. Potency, µM (highest dose often 114 µM), most hits filed as inhibitors; note: nearly all actives have a fitted effect of over 60% in size
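AlphaScreen displacement: compounds (up to 110uM) incubated 30 min at room temperature with a preformed 50 nM BAZ2B/50 nM biotinylated H3K14Ac peptide complex in PBS pH 7.4 with Tween-20. Donor and acceptor beads at 10 ug/mL final added, 20 min light-protected before reading.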
G9a block – G9a (human) methyltransferase inhibition. G9a H3K9 monomethylation, AlphaScreen, 2 h. 8.8% of 350,000 active. Potency, µM (doses to about 102 µM), most hits filed as inhibitors. AID 504332; note: nearly all actives have a fitted effect of over 75% in size
Target sequence (Q96KQ7 913-1193 limits assumed): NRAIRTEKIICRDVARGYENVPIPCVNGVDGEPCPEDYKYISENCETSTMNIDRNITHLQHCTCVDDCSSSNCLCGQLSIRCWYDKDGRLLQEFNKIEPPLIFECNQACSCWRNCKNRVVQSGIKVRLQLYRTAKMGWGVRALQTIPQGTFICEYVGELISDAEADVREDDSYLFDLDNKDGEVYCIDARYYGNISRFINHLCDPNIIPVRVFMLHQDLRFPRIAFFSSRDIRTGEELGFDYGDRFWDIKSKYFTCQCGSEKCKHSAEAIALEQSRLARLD
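G9a (20 nM) preincubated 15 min RT with compounds, then 500 nM biotinylated H3K9 peptide and 20 uM SAM added; 2 h RT reaction. Monomethyl-H3K9 product detected by AlphaScreen with anti-H3K9me1 antibody, streptavidin donor and anti-rabbit IgG acceptor beads.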
A number is an active result; - = inactive; ? = inconclusive; . = no result given; ! = a repeat was not active; [ ] = remark or other dose. Calls come from the whole dose curve; as a rule, active = well fitted curve in the direction sought with a large enough effect; inconclusive = small, poorly fitted or top-dose-only effect, or another doubt; inactive = no such curve, though single readings can be large; an effect the other way counts as inactive or inconclusive.

SMILES	HP1b binding inh	Sfp inh	JMJD2A Tudor inh	L3MBTL1 inh	BAZ2B inh	G9a block
CCCOC(=O)Nc1nc(-c2ccc(C)cc2)c(C)s1	-	-	-	-	-	50µM
CNC(=S)N/N=C/c1cn(CCOc2cccc(OC)c2)c2ccccc12	?	?	?	-	?	44.7µM
COc1cccc(CNCc2cccn2-c2nnc(N3CCN(c4ccccc4)CC3)s2)c1	-	.	50µM	.	?	?
COCC(=O)N(Cc1cc2ccc(C)cc2[nH]c1=O)c1ccc(C)cc1C	-	-	-	-	-	-
COc1ccc(OC)c(CCNC(=O)Cn2nc(C)c3c(C)n(-c4ccc(C)cc4)nc3c2=O)c1	-	-	-	.	50µM	.
CCOC(=O)C1CCN(CC(C)(C)NS(=O)(=O)c2ccc(Cl)cc2)CC1	79.4µM	-	3.16µM	.	50.1µM	11.2µM
Oc1c(Cl)cc(Cl)cc1/C=N/NC(=S)NC1CC2C=CC1C2 (stereo not given)	-	-	50µM	32µM	7.9µM	-
COc1ccc(N2C(=O)c3ccccc3C2=O)cc1	-	-	-	-	-	-[12.7 µM]
O=C(Nc1nnc(-c2ccncc2)o1)c1cccc(N2C(=O)CCC2=O)c1	-	56.2µM	6.31µM	.	.	?
COc1ccc(Nc2nnc(-c3ccncc3)s2)cc1Cl	-	-	-	.	-	8.9µM
Cc1cccc(CNC(=O)c2ccc(Cn3c(SCc4cccc(F)c4)nc4cccnc43)cc2)c1	?	.	4.47µM	.	11.2µM	3.16µM
CN1C(=O)c2oc3ccccc3c(=O)c2C1c1ccccn1 (stereo not given)	-	-	32µM	-	?	28µM
COc1ccccc1C(=O)Nc1ccc(S(=O)(=O)Nc2nccs2)cc1	-	-	-	.	-	?
O=C(NCCCc1ccccc1)c1nn(-c2ccccc2F)nc1CO	-	.	-	.	-	-
COc1ccc(/C=N/Nc2ncc(Br)cn2)c(OC)c1	-	?	50.1µM	-	-	-[12.7 µM]
CCc1nnc(NC(=O)CN2CCN(S(C)(=O)=O)CC2)s1	-	-	-	.	-	-
O=C1CCCc2[nH]c(-c3ccccc3)nc21	-	-	-	?	?	.
COc1ccc(NC(=O)/C=C/c2cc(Br)ccc2OC)cc1	-	-	-	-	-	-
C=CC(=O)NN(C)c1ncc(C(F)(F)F)cc1Cl	-	-	-	-	-	-
CC(=O)c1cccc(NC(=S)NC(=O)c2ccccc2)c1	-	?	-	-	-	?
COc1cccc(CNCC(=O)N2C(C)CCCC2C)c1 (stereo not given)	?	-	3.5µM	-	50µM	13µM
Cn1cnc2cc(NCc3ccccc3O)ccc21	-	-	-	-	-	-
S=C1NNC2(CC3CC2C2CCCC32)NN1 (stereo not given)	-	-	?	-	-	1.8µM
C[C@H]1Cc2c(COc3ccccc3)nc3c(c2CO1)CN(C(=O)c1cc(I)ccc1F)CC3	.	-	.	.	.	.
CCCCCCCCCCCCCCCC(=O)OCC(COP(=O)(O)O)OC(=O)CCCCCCCCCCCCCCC (stereo not given)	.	-	.	.	.	-
SMILES	HP1b binding inh	Sfp inh	JMJD2A Tudor inh	L3MBTL1 inh	BAZ2B inh	G9a block
O=C(CCn1c(=O)oc2ccccc21)NCCCN1CCOCC1	-	-	-	.	-	-
COc1ccc(NCC(=O)Nc2ccc(Cl)cc2C)c(OC)c1	?	-	50.1µM	-	50.1µM	1.41µM
CCOC(=O)c1c(C)n(CC(O)c2ccccc2)c2ccc(O)cc12 (stereo not given)	-	?	-	-	?	56µM
O=[N+]([O-])c1ccc(O)c(/C=N/Nc2nn[nH]n2)c1	-	-	10µM	14.1µM	6.31µM	-
CC1(C)OC(=O)C(=Cc2ccc(-c3ccc(Cl)c(C(=O)O)c3)o2)C(=O)O1	-	79.4µM	?	6.31µM	79.4µM	14.1µM
O=C(COc1ccccc1)Nc1nnc(S(=O)(=O)N2CCCCC2)s1	-	-	-	.	-	-
CCSC1=NS(=O)(=O)c2ccccc21	.	.	-	.	.	.
CC(C)OC(=O)CC1C(=O)NCCN1C(=S)NC(=O)c1cccs1 (stereo not given)	-	56µM	-	-	-	45µM
C#CCOCCOCCOCCNc1nc(N2CCN(C(=O)[C@H](CC(N)=O)n3cc([C@@H](N)CC(N)=O)nn3)CC2)nc(N2CCN(C(=O)[C@H](CC(N)=O)n3cc([C@@H](N)CC(N)=O)nn3)CC2)n1	-	.	25µM	-	.	.
COc1ccc(Cn2c(O)c(C=Nc3ccccc3C(=O)O)c3ccccc3c2=O)cc1	-	-	-	-	79µM	.
COC(=O)c1ccc(NC(=O)C(=O)c2cn(CC(=O)N3CCOCC3)c3ccccc23)cc1	-	-	-	.	-	-
CS(=O)(=O)c1ccc2nc(NC(=O)c3cc4ccccc4o3)sc2c1	-	-	-	.	-	-
N#Cc1ccc(CN2CC3(CCN(C(=O)c4cccc(F)c4)CC3)C2)cc1	.	-	.	.	.	-[12.7 µM]
CC(C)(CN1CCCC1)NS(=O)(=O)c1ccc(Cl)cc1	-	-	-	.	-	-[12.7 µM]
CC(=O)c1ccc(NC(=O)c2sc(-n3nc(C)c(Cc4ccc5c(c4)OCO5)c3C)nc2C)cc1	-	.	79µM	.	-	-
CCOc1ccc2nc(SC3CC(=O)N(c4cccc(OC)c4)C3=O)sc2c1 (stereo not given)	-	-	-	-	-	10µM
O=C(C(Cl)Cl)N1CCN(Cc2ccccc2)CC1	-	-	-	-	-	-
C#CCOCCOCCOCCNc1nc(N2CCOCC2)nc(N2CCN(C(=O)[C@H](CC(N)=O)n3cc([C@@H](N)C(C)C)nn3)CC2)n1	-	.	-	-	.	.
CCN(Cc1ccccc1)C(c1cc2cc(C)ccc2[nH]c1=O)c1nnnn1CCOC (stereo not given)	-	-	?	-	.	?
Cc1ccc(C2=NNC3(CCOC(C)(C)C3)S2)cc1 (stereo not given)	-	-	?	-	-	28µM
CN(C)S(=O)(=O)c1cccc(NC(=S)N/N=C/c2ccc(O)c(O)c2O)c1	?	3.2µM	20µM	1.6µM	4.5µM	3.2µM
COc1ccc(S(=O)(=O)Nc2noc3ccccc23)cc1	-	-	-	.	-	-
CCCCN(C(=O)c1ccc(N2CCCC2=O)cc1)c1c(N)n(CCC)c(=O)[nH]c1=O	-	.	-	-	-	-[12.7 µM]
COc1ccc(C2(C)NC(=O)N(CC(=O)Nc3c(C)n(C)n(-c4ccccc4)c3=O)C2=O)cc1 (stereo not given)	-	.	-	-	-	56.2µM
CC(NC(=O)CSc1nnc(CC(=O)Nc2ccc(Cl)c(Cl)c2)n1C)c1ccccc1 (stereo not given)	-	-	-	.	?	13µM
Cc1ccc(S(=O)(=O)n2nc(-c3ccco3)nc2NCc2ccc(N(C)C)cc2)cc1	-	.	25µM	.	10µM	8.9µM
CC1CCC(C(C)(C)O)CC2=C1CCC2C (stereo not given)	.	-	.	.	.	.
CC12CC3(C)CC(C)(C1)CC(C(=O)Nc1nn[nH]n1)(C2)C3	-	-	50µM	.	?	35µM
Nc1c(Cl)cc2c(c1Br)Cc1ccccc1-2	-	.	-	.	.	.
CCOCCCNC(=O)C(c1ccc(Cl)cc1)N(Cc1cccs1)C(=O)CNC(C)=O (stereo not given)	-	-	-	-	-	-
